Reference: PubChem BioAssay (Tox21)
Records with an inconclusive call do not appear. The source made the active and inactive calls. Unless noted, calls follow the shape of the dose curve; as a rule, active = well fitted curve in the direction sought with a large enough effect in the repeat runs; inconclusive = weak or mixed curves; inactive = no such curve, though single readings can be large; an effect the other way counts as inactive or inconclusive.

What was measured:
[1] = qHTS assay to identify small molecule agonists of the estrogen receptor alpha (ER-alpha) signaling pathway in the presence of an antagonist - cell viability counter screen (AID 1259386);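 also: cells exposed to compounds for 22 h at 37 °C before the viability read; nearly all actives have a fitted effect of over 30% in size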; also: potency is read from the fitted curve at half-maximal effect; as to activity change, negative = cytotoxicity: series mostly up to about 92 µM
Outline: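 Steps: 5-day stripped-FBS culture; seed and incubate 24hr; add ICI-182,780 (10.0nM final); pin 15-point compound titration; incubate 22hr at 37C; add CellTiter-Fluor at 21hr; read fluorescence.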

[2] = biological target: Progesterone receptor (Homo sapiens) (UniProt P06401); test: qHTS assay to identify small molecule agonists of the progesterone receptor (PR) signaling pathway (AID 1346784; calls by dose curve; also: nearly all actives have a fitted effect of over 30% in size)
Outline: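 Reporter assay, GripTite PR-UAS-bla HEK 293T cells: 16 hr exposure to DMSO-dissolved compounds at 37C, 5% CO2, in steroid-depleted (2% charcoal-stripped FBS) medium; beta-lactamase measured by FRET fluorescence.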

[3] = qHTS assay to identify small molecule antagonists of the progesterone receptor (PR) signaling pathway - cell viability counter screen (AID 1346798); also: series mostly up to about 92 µM; nearly all actives have a fitted effect of over 50% in size
Outline: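 In the same plates used for the beta-lactamase readout, cell viability of compound- and R5020-treated PR-UAS-bla HEK293T cells (16 hr, 37C) was assessed by CellTiter-Glo luminescence.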

[4] = qHTS assay to identify small molecule agonists of the progesterone receptor (PR) signaling pathway - cell viability counter screen (AID 1346799; calls by dose curve; also: nearly all actives have a fitted effect of over 45% in size)
Outline: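 Multiplexed viability read: CellTiter-Glo luminescence, 30 min RT, following LiveBLAzer FRET measurement on PR-UAS-bla HEK293T cells exposed to compounds 16 hr.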

[5] = qHTS assay to identify small molecule antagonists of the TGF-beta/Smad signaling pathway - cell viability counter screen (AID 1346824); also: nearly all actives have a fitted effect of over 50% in size
Outline: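 SBE-bla HEK 293T cells, incubated overnight, then compound plus 0.25 ng/mL TGF-beta1 (stock added) for 5 hr at 37 C. Viability was read in the same wells by CellTiter-Glo luminescence after 30 min at room temperature.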

[6] = qHTS assay to identify small molecule agonists of the TGF-beta/Smad signaling pathway - cell viability counter screen (AID 1346829); also: top concentration of the series differs between compounds; nearly all actives have a fitted effect of over 45% in size
Outline: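 Cytotoxicity counter screen: CellTiter-Glo luminescence (30 min, room temperature) measured in the SBE-bla HEK 293T reporter wells after 5 hr compound treatment at 37 C and the 2 hr substrate step.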

[7] = qHTS assay to identify small molecule agonists of the TGF-beta/Smad signaling pathway (AID 1346859; active = well fitted activation curve with a large enough effect in the signal ratio in the repeat runs, not every such curve was filed as active; the % refers to the signal ratio; also: series mostly up to about 77 µM)
Outline: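 Screening used HEK 293T SBE-bla cells at 4,000/well. Test agents: 5 hr, 37 C. Detection: FRET substrate, 2 hr RT, then excitation 405 nm with emissions at 460 and 530 nm.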

[8] = biological target: Thyrotropin-releasing hormone receptor (Homo sapiens) (UniProt P34981); test: qHTS assay to identify small molecule antagonists of the thyrotropin-releasing hormone receptor (TRHR) signaling pathway (AID 1346877; active = well fitted inhibition curve with a large enough effect in the repeat runs, not every such curve was filed as active; also: potency is read from the fitted curve at half-maximal effect)
Outline: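 Human TRHR in HEK293 cells; inhibition of the intracellular calcium rise triggered by 1 nM TRH was followed by fluorescence over 3 min. Compounds were run at 15 concentrations, three replicates each.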

[9] = biological target: Thyrotropin-releasing hormone receptor (Homo sapiens) (UniProt P34981); test: qHTS assay to identify small molecule agonists of the thyrotropin-releasing hormone receptor (TRHR) signaling pathway (AID 1346891; calls by dose curve; also: series mostly up to about 58 µM)
Outline: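 Readout was intracellular calcium fluorescence in TRHR-Hek293 cells. Cells were incubated 18 h, dye-loaded 2 h at 37 °C, and treated with compound in agonist mode.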

[10] = Human pregnane X receptor (PXR) small molecule agonists, qHTS cell viability counter screen (AID 1346977); also: nearly all actives have a fitted effect of over 50% in size; also: potency is read from the fitted curve at half-maximal effect
Outline: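 In each well, the PXR reporter HepG2 line was checked for viability: CellTiter-Fluor reagent added 23hr post-dosing, fluorescence read after 1hr incubation at 37C.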

[11] = Caspase-3/7 induction in HepG2 cells by small molecules, qHTS assay (AID 1346978); also: nearly all actives have a fitted effect of over 15% in size
Outline: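 Wild-type HepG2 cells, 2,000/well, settled 5 hr at 37 C and 5% CO2, then compound-treated for 17 hr; caspase-3/7 activity read by luminescent Caspase-Glo 3/7 after 30 min at room temperature.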

[12] = Caspase-3/7 induction in CHO-K1 cells by small molecules, qHTS cell viability counter screen (AID 1346979); also: nearly all actives have a fitted effect of over 35% in size; also: potency is read from the fitted curve at half-maximal effect
Outline: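 Following a 5hr settling period, CHO-K1 cells at 1,500 per well received DMSO-dissolved compounds. Cell viability was quantified 16hr later by CellTiter-Fluor fluorescence, measured after 1hr with reagent at 37C.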

[13] = Caspase-3/7 induction in CHO-K1 cells by small molecules, qHTS assay (AID 1346980); also: nearly all actives have a fitted effect of over 15% in size
Outline: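 Wild-type CHO-K1 cells exposed to compounds for 17hr at 37 C, 5% CO2. Caspase-3/7 activity then measured by Caspase-Glo 3/7 luminescence after 30min at room temperature.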

[14] = Caspase-3/7 induction in HepG2 cells by small molecules, qHTS cell viability counter screen (AID 1346981); also: nearly all actives have a fitted effect of over 30% in size; also: potency is read from the fitted curve at half-maximal effect; as to activity change, negative = cytotoxicity: series mostly up to about 92 µM
Outline: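 The parent HepG2 line is plated at 2,000 cells per well and rested 5 hr before compound pinning from DMSO stocks. Following a 16-hr treatment at 37 C, a fluorogenic live-cell substrate (CellTiter-Fluor) reports viability after 1 hr.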

[15] = biological target: Nuclear receptor subfamily 1 group I member 2 (Homo sapiens) (UniProt O75469); test: Human pregnane X receptor (PXR) small molecule agonists, qHTS assay (AID 1346982); also: nearly all actives have a fitted effect of over 35% in size; also: potency is read from the fitted curve at half-maximal effect
Outline: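 After plating in 5% charcoal-stripped FBS and a 5 hr rest, PXR-Luc HepG2 cells received compounds in DMSO. Following 24 hr at 37 C, ONE-Glo was added and light output read.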

[16] = biological target: Acetylcholinesterase (Homo sapiens) (UniProt P22303); test: Acetylcholinesterase (AChE) small molecule antagonists: colormetric cell-based qHTS assay (AID 1347395; calls by dose curve; also: nearly all actives have a fitted effect of over 30% in size)
Outline: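 After overnight attachment at 37 C, SH-SY5Y cells get 30 min compound exposure; detection cocktail (acetylthiocholine, DTNB) then incubates 90 min at 37 C, and absorbance reflects AChE-generated thiocholine.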

[17] = biological target: Progesterone receptor (Homo sapiens) (UniProt P06401); test: qHTS assay to identify small molecule antagonists of the progesterone receptor (PR) signaling pathway (AID 1346795; active = well fitted inhibition curve with a large enough effect in the signal ratio in the repeat runs, not every such curve was filed as active; the % refers to the signal ratio; also: potency is read from the fitted curve at half-maximal effect)
Outline: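 Stimulus R5020 at 1 nM final; cells HEK293T PR-UAS-bla; medium with 2% charcoal-stripped FBS; compound exposure 16 hr at 37C, 5% CO2; detection by FRET beta-lactamase substrate, 2 hr, room temperature.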

[18] = biological target: Nuclear receptor subfamily 1 group I member 2 (Rattus norvegicus) (UniProt Q9R1A7); test: Rat pregnane X receptor (rPXR) activation by small molecules, qHTS assay (AID 1346983); details: rPXR luciferase reporter cells, One-Glo luminescence, 24 h; max activation: hits give high values; also: nearly all actives have a fitted effect of over 20% in size
Outline: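 Cell-based rPXR activation assay: rPXR cells, 2,000 per well, rested 5hr at 37 C, then exposed to compounds in DMSO for 24 hr at 37 C. Luciferase activity read by One-Glo luminescence after 30 min at room temperature.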

[19] = biological target: Nuclear receptor subfamily 1 group I member 2 (Homo sapiens) (UniProt O75469); test: CYP3A4 induction through human pregnane X receptor (PXR) by small molecules, qHTS assay (AID 1346984); also: nearly all actives have a fitted effect of over 40% in size
Outline: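 Human PXR activation is tracked via CYP3A4 promoter-luciferase in DPX-2 (HepG2) cells. Compounds treat cells for 24hr at 37C, and luminescence is read after One-Glo.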

[20] = biological target: Nuclear receptor subfamily 1 group I member 2 (Homo sapiens) (UniProt O75469); test: Human pregnane X receptor (PXR) activation by small molecules, qHTS assay (AID 1346985); also: nearly all actives have a fitted effect of over 40% in size
Outline: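 DPX-2 cells (HepG2 co-transfected with a PXR response element and a CYP3A4-promoter luciferase construct) were seeded at 2,000 per well, rested 5 hr at 37C, then exposed to DMSO-dissolved compounds for 24 hr. Activation was read as luciferase luminescence.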
% is scaled to controls: 0 for no effect and ±100 for the full control effect.

Acetylcholinesterase (Homo sapiens), sequence (P22303 whole entry, looked up): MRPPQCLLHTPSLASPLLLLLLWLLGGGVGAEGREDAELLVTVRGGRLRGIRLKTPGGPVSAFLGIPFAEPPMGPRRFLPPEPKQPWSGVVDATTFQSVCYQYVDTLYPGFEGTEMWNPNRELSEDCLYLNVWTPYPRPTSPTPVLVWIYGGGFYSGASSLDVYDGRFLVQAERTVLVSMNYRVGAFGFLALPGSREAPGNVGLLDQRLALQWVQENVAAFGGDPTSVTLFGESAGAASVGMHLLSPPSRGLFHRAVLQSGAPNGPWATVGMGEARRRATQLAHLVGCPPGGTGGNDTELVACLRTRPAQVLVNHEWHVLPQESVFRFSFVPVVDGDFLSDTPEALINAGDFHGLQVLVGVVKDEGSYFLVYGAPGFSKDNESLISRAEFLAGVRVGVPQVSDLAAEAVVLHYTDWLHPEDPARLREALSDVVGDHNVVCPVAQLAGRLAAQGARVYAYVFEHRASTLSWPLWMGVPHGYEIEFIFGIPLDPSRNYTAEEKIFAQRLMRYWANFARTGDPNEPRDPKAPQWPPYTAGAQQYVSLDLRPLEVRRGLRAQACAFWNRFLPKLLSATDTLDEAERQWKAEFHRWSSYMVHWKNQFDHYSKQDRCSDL
Thyrotropin-releasing hormone receptor (Homo sapiens), sequence (P34981 whole entry, looked up): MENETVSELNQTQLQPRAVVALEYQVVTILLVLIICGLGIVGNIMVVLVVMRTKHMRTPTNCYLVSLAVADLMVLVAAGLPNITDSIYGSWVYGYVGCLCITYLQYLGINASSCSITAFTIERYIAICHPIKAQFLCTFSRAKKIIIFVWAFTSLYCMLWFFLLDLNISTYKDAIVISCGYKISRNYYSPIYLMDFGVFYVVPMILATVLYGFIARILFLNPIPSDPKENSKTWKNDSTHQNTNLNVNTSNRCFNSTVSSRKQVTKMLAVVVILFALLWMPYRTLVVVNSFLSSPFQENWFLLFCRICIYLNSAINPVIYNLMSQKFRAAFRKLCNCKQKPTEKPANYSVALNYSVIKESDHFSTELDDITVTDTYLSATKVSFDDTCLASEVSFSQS
Progesterone receptor (Homo sapiens), sequence (P06401 whole entry, looked up): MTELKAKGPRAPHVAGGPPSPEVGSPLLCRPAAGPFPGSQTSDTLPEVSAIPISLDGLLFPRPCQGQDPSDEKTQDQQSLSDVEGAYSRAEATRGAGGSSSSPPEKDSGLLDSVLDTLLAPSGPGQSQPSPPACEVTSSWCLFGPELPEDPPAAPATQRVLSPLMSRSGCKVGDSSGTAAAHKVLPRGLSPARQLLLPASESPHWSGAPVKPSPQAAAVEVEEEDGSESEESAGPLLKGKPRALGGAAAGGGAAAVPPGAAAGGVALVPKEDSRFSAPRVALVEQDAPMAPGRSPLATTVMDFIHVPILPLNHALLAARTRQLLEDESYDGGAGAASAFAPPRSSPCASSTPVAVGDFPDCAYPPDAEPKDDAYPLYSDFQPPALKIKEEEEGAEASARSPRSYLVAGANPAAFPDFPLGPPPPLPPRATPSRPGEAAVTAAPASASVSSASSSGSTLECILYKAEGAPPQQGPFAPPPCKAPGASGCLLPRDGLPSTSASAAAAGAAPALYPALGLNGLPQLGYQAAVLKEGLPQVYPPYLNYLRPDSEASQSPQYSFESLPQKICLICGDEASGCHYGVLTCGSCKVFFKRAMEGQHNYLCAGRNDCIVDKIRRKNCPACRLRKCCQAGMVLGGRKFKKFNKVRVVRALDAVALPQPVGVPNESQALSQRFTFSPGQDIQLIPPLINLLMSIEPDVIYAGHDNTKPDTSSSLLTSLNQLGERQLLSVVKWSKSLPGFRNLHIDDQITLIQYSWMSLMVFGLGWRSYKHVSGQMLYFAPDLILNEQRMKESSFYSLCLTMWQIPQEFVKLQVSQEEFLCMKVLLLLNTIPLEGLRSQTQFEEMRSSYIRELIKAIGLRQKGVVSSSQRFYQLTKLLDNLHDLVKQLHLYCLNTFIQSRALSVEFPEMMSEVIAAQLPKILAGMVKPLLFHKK
Nuclear receptor subfamily 1 group I member 2 (Homo sapiens), sequence (O75469 whole entry, looked up): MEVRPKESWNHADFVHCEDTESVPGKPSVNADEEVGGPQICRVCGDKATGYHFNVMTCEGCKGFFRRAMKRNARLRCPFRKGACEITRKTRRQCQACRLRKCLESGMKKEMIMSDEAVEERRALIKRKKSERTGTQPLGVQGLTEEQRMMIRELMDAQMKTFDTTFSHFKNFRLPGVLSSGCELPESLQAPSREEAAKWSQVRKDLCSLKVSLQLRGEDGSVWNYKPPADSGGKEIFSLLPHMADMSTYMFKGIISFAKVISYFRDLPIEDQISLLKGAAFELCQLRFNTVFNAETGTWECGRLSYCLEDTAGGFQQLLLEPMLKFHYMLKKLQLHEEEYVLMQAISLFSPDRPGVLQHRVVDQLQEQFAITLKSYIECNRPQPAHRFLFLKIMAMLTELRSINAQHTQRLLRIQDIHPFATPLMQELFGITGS
Nuclear receptor subfamily 1 group I member 2 (Rattus norvegicus), sequence (Q9R1A7 whole entry, looked up): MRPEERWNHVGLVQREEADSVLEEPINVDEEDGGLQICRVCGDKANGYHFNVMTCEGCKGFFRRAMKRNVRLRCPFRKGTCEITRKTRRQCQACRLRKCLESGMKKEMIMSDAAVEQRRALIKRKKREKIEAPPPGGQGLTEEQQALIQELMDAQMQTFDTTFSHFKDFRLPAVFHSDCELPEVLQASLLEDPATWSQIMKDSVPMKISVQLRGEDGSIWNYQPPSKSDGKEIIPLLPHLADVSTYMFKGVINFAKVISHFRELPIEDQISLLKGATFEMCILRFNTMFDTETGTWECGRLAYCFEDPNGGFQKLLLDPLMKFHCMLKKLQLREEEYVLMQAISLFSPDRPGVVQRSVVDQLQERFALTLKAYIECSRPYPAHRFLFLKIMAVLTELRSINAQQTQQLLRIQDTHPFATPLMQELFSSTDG

O=[N+]([O-])c1ccccc1-c1ccccc1
inactive: Potency [1] | Potency [2] | Potency [3] | Potency [4] | Potency [5] | Potency [6] | outcome [7] | Potency [8] | Potency [9] | Potency [10] | Potency [11] | Potency [12] | Potency [13] | Potency [14] | Potency [15] | Potency [16]

COC(=O)N(OC)c1ccccc1COc1ccn(-c2ccc(Cl)cc2)n1
inactive: Potency [2] | Potency [5] | Potency [6] | outcome [7] | Potency [9] | Potency [11] | Potency [16]
active: Potency [1] 0.864 µM | Potency [17] 4.86 µM | Potency [10] 5.45 µM | Potency [12] 0.0433 µM | Potency [14] 54.5 µM | Potency [15] 68.6 µM

CC(=O)[O-].CC(=O)[O-].CC(=O)[O-].[Sb+3]
inactive: activity change, negative = cytotoxicity [1] -1.24% [at 3.27 µM] | activation [2] 3.93% [at 3.27 µM] | activity change, negative = cytotoxicity [3] 10.2% [at 3.27 µM] | activity change, negative = cytotoxicity [4] 7.1% [at 3.27 µM] | viability change, negative = cytotoxic [5] -1.18% [at 2.72 µM] | activity change, negative = cytotoxicity [6] 2.52% [at 2.72 µM] | activation [7] -3.71% [at 2.72 µM] | activity change, negative = cytotoxicity [10] 2.16% [at 3.27 µM] | activity change, negative = cytotoxicity [12] 4.75% [at 3.27 µM] | caspase-3/7 activation [13] -0.0038% [at 3.27 µM] | activity change, negative = cytotoxicity [14] -0.0636% [at 3.27 µM]

CCCC[N+]1(C)CCCC1 (tested in a mixture with another compound)
active: Potency [12] 61.9 µM | Potency [15] 69.4 µM
inactive: Potency [1] | Potency [2] | Potency [3] | Potency [4] | Potency [5] | Potency [6] | outcome [7] | Potency [11] | Potency [13]

CC(Cl)CCl (stereo not given)
inactive: Potency [1] | Potency [2] | Potency [3] | Potency [4] | Potency [5] | Potency [6] | outcome [7] | Potency [10] | Potency [11] | Potency [12] | Potency [13] | Potency [14] | Potency [15] | Potency [16]

Cc1cccc(Cc2cnc[nH]2)c1C
inactive: Potency [1] | Potency [2] | Potency [3] | Potency [4] | Potency [5] | Potency [6] | outcome [7] | Potency [10] | Potency [11] | Potency [12] | Potency [13] | Potency [14] | Potency [15] | Potency [16]

CCn1cc[n+](C)c1 (tested in a mixture with another compound)
inactive: Potency [1] | Potency [2] | Potency [17] | Potency [4] | Potency [5] | Potency [6] | outcome [7] | Potency [10] | Potency [11] | Potency [12] | Potency [13] | Potency [14] | Potency [15]

CN1C(=O)[C@@H](NC(=O)c2cc3ccccc3[nH]2)N=C(c2ccccc2)c2ccccc21
inactive: Potency [1] | Potency [2] | Potency [3] | Potency [4] | Potency [5] | Potency [6] | outcome [7] | Potency [9] | Potency [10] | Potency [11] | Potency [12] | Potency [14] | Potency [15] | max activation [18] -0.0388% | Potency [19] | Potency [20] | Potency [16]

COc1nc(C)nc(NC(=O)NS(=O)(=O)c2ccccc2Cl)n1
inactive: Potency [1] | Potency [2] | Potency [3] | Potency [4] | Potency [5] | Potency [6] | outcome [7] | Potency [8] | Potency [9] | Potency [11] | Potency [12] | Potency [14] | Potency [15] | Potency [16]

CC(=O)C(Cl)C(=O)N(C)C (stereo not given)
inactive: Potency [1] | Potency [2] | Potency [3] | Potency [4] | Potency [5] | Potency [6] | outcome [7] | Potency [8] | Potency [9] | Potency [10] | Potency [13] | Potency [14] | Potency [16]

CC(=O)[O-].CC(=O)[O-].O.O.O.[Pb+2]
inactive: Potency [1] | Potency [2] | Potency [3] | Potency [4] | Potency [5] | Potency [6] | outcome [7] | Potency [10] | Potency [11] | Potency [12] | Potency [13]

Brc1ccc(Oc2ccc(Br)cc2Br)c(Br)c1
inactive: Potency [1] | Potency [2] | Potency [3] | Potency [5] | Potency [6] | outcome [7] | Potency [9] | Potency [10] | Potency [11] | Potency [13] | Potency [14] | Potency [16]
active: Potency [15] 30.7 µM

BrCC(Br)(Br)Br
inactive: Potency [1] | Potency [2] | Potency [4] | Potency [5] | Potency [6] | outcome [7] | Potency [9] | Potency [11] | Potency [12] | Potency [13] | Potency [14] | Potency [15] | Potency [16]
active: Potency [8] 15.7 µM

Cc1ccc2cc3c(ccc4ccccc43)c3c2c1CC3
active: Potency [15] 6.13 µM
inactive: Potency [1] | Potency [2] | Potency [3] | Potency [4] | Potency [5] | Potency [6] | Potency [9] | Potency [12] | Potency [13] | Potency [16]
